Laboratory results as given in the supplement of paper PMC6897291.

Key:
U-2932 [1] = test: growth inhibition by drug alone (1 - RLU/untreated control) (fraction); higher = stronger inhibition; conditions: 177Lu-lilotomab satetraxetan 0 ug/ml
How it was run: (§1)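 With or without 18 h pretreatment by a radiolabelled anti-CD37 antibody conjugate (~600 MBq/mg; 0.5 µg/ml RIVA, 1 µg/ml U-2932), RIVA and U-2932 cells were washed and plated at 3,000 cells/well. Pre-printed compound doses were 10/100 nM for RIVA and 10/1,000 nM for U-2932. Growth inhibition uses RealTime-Glo RLU relative to the untreated no-drug wells. The calculation is 1 − RLU/mean of 48 such wells per plate, with reads daily from day 3 after 1 h at 37°C.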

RIVA [2] = test: as above; conditions: 177Lu-lilotomab satetraxetan 0 ug/ml
How it was run: as §1

U-2932 [3] = test: growth inhibition by drug plus 177Lu-lilotomab satetraxetan (1 - RLU/untreated control) (fraction); higher = stronger inhibition; conditions: 177Lu-lilotomab satetraxetan 1 ug/ml
How it was run: as §1

RIVA [4] = test: as above; conditions: 177Lu-lilotomab satetraxetan 0.5 ug/ml
How it was run: as §1

Structure (SMILES) | growth inhibition by drug alone (U-2932 [1]; 10 nM, time (day): 3) | growth inhibition by drug alone (U-2932 [1]; 10 nM, time (day): 4) | growth inhibition by drug alone (U-2932 [1]; 10 nM, time (day): 5) | growth inhibition by drug alone (U-2932 [1]; 10 nM, time (day): 6) | growth inhibition by drug alone (U-2932 [1]; 1000 nM, time (day): 3) | growth inhibition by drug alone (U-2932 [1]; 1000 nM, time (day): 4) | growth inhibition by drug alone (U-2932 [1]; 1000 nM, time (day): 5) | growth inhibition by drug alone (U-2932 [1]; 1000 nM, time (day): 6) | growth inhibition by drug alone (RIVA [2]; 10 nM, time (day): 3) | growth inhibition by drug alone (RIVA [2]; 10 nM, time (day): 4) | growth inhibition by drug alone (RIVA [2]; 10 nM, time (day): 5) | growth inhibition by drug alone (RIVA [2]; 10 nM, time (day): 6) | growth inhibition by drug alone (RIVA [2]; 100 nM, time (day): 3) | growth inhibition by drug alone (RIVA [2]; 100 nM, time (day): 4) | growth inhibition by drug alone (RIVA [2]; 100 nM, time (day): 5) | growth inhibition by drug alone (RIVA [2]; 100 nM, time (day): 6) | growth inhibition by drug plus 177Lu-lilotomab satetraxetan (U-2932 [3]; 10 nM, time (day): 3) | growth inhibition by drug plus 177Lu-lilotomab satetraxetan (U-2932 [3]; 10 nM, time (day): 4) | growth inhibition by drug plus 177Lu-lilotomab satetraxetan (U-2932 [3]; 10 nM, time (day): 5) | growth inhibition by drug plus 177Lu-lilotomab satetraxetan (U-2932 [3]; 10 nM, time (day): 6) | growth inhibition by drug plus 177Lu-lilotomab satetraxetan (U-2932 [3]; 1000 nM, time (day): 3) | growth inhibition by drug plus 177Lu-lilotomab satetraxetan (U-2932 [3]; 1000 nM, time (day): 4) | growth inhibition by drug plus 177Lu-lilotomab satetraxetan (U-2932 [3]; 1000 nM, time (day): 5) | growth inhibition by drug plus 177Lu-lilotomab satetraxetan (U-2932 [3]; 1000 nM, time (day): 6) | growth inhibition by drug plus 177Lu-lilotomab satetraxetan (RIVA [4]; 10 nM, time (day): 3) | growth inhibition by drug plus 177Lu-lilotomab satetraxetan (RIVA [4]; 10 nM, time (day): 4) | growth inhibition by drug plus 177Lu-lilotomab satetraxetan (RIVA [4]; 10 nM, time (day): 5) | growth inhibition by drug plus 177Lu-lilotomab satetraxetan (RIVA [4]; 10 nM, time (day): 6) | growth inhibition by drug plus 177Lu-lilotomab satetraxetan (RIVA [4]; 100 nM, time (day): 3) | growth inhibition by drug plus 177Lu-lilotomab satetraxetan (RIVA [4]; 100 nM, time (day): 4) | growth inhibition by drug plus 177Lu-lilotomab satetraxetan (RIVA [4]; 100 nM, time (day): 5) | growth inhibition by drug plus 177Lu-lilotomab satetraxetan (RIVA [4]; 100 nM, time (day): 6)
CC(C)C[C@H](NC(=O)[C@H](Cc1ccccc1)NC(=O)c1cnccn1)B(O)O [Bortezomib (Velcade)] | 0.965 | 0.971 | 0.976 | 0.978 | 0.985 | 0.984 | 0.985 | 0.985 | 0.923 | 0.946 | 0.958 | 0.96 | 0.978 | 0.978 | 0.978 | 0.976 | 0.952 | 0.967 | 0.976 | 0.98 | 0.986 | 0.987 | 0.986 | 0.988 | 0.955 | 0.969 | 0.976 | 0.98 | 0.989 | 0.989 | 0.989 | 0.99
N#CC[C@H](C1CCCC1)n1cc(-c2ncnc3[nH]ccc23)cn1 | 0.018 | 0.0281 | -0.0548 | -0.139 | -0.0929 | -0.0506 | -0.111 | -0.125 | 0.0229 | -0.0212 | -0.0792 | -0.268 | -0.143 | -0.098 | -0.128 | -0.247 | 0.00599 | 0.0333 | -0.193 | 0.112 | -0.166 | -0.0146 | -0.0674 | -0.122 | 0.32 | 0.445 | 0.469 | 0.488 | 0.269 | 0.379 | 0.376 | 0.348
CCc1cncnc1N1CCN(Cc2nc3ccc(C(F)(F)F)cc3[nH]2)CC1 | 0.0983 | 0.0884 | -0.0751 | -0.108 | 0.0626 | 0.102 | 0.0246 | -0.253 | 0.00505 | -0.0231 | -0.0829 | -0.347 | -0.0601 | -0.0865 | -0.0867 | -0.192 | 0.00491 | 0.0254 | 0.0426 | 0.0627 | -0.00879 | 0.086 | 0.0686 | 0.0567 | 0.505 | 0.583 | 0.59 | 0.587 | 0.49 | 0.55 | 0.542 | 0.514
COc1cc(Nc2c(C#N)cnc3cc(OCCCN4CCN(C)CC4)c(OC)cc23)c(Cl)cc1Cl [Bosutinib (SKI-606)] | 0.086 | 0.0525 | -0.0862 | -0.0345 | 0.264 | 0.239 | 0.19 | 0.239 | -0.0137 | -0.0501 | -0.131 | -0.404 | -0.377 | -0.355 | -0.406 | -0.598 | 0.0416 | 0.085 | 0.124 | 0.135 | 0.333 | 0.281 | 0.33 | 0.431 | 0.588 | 0.626 | 0.647 | 0.638 | 0.263 | 0.36 | 0.378 | 0.403
CN(NC(=O)CC(=O)NN(C)C(=S)c1ccccc1)C(=S)c1ccccc1 [Elesclomol] | 0.796 | 0.791 | 0.818 | 0.825 | 0.982 | 0.982 | 0.983 | 0.984 | 0.97 | 0.964 | 0.963 | 0.964 | 0.976 | 0.976 | 0.975 | 0.974 | 0.854 | 0.88 | 0.914 | 0.935 | 0.983 | 0.982 | 0.984 | 0.987 | 0.972 | 0.968 | 0.972 | 0.974 | 0.987 | 0.988 | 0.987 | 0.988
C[C@@H](N)[C@H]1CC[C@H](C(=O)Nc2ccncc2)CC1 | -0.00242 | -0.0313 | -0.0598 | -0.119 | -0.0269 | -0.0273 | -0.115 | -0.0522 | -0.062 | -0.109 | -0.134 | -0.231 | -0.413 | -0.366 | -0.399 | -0.522 | -0.0365 | 0.0334 | 0.0633 | 0.082 | -0.014 | 0.0434 | 0.0766 | 0.194 | 0.59 | 0.588 | 0.605 | 0.619 | 0.339 | 0.452 | 0.463 | 0.469
Nc1ncn([C@@H]2O[C@H](CO)[C@@H](O)[C@H]2O)c(=O)n1 [Azacitidine (Vidaza)] | -0.0982 | -0.0929 | -0.0726 | -0.0507 | -0.188 | -0.0618 | 0.0181 | 0.17 | -0.294 | -0.286 | -0.358 | -0.438 | -0.343 | -0.332 | -0.3 | -0.406 | -0.107 | -0.0484 | 0.0134 | -0.00849 | -0.0673 | 0.0405 | 0.146 | 0.324 | 0.407 | 0.483 | 0.506 | 0.5 | 0.241 | 0.37 |  | 
